# Assay results published in PMC5540273 (PLoS ONE, 2017).
# Where two headings read alike, the source gives them in different places.
# What was measured:
# LTK = conditions: n = 1
# MAPKAPK2 = conditions: n = 1
# LCK = conditions: concentration: 1 μM,replicates: in singlicate; n = 1
# LIMK1 = conditions: concentration: 1 μM,replicates: in singlicate; n = 1
# LIMK2 = conditions: concentration: 1 μM,replicates: in singlicate; n = 1
# LKB1 = test system: T1, LKB1; conditions: concentration: 1 μM,replicates: in singlicate; n = 1
# T1 construct: gene STK11
# LOK = test system: T2, LOK; conditions: concentration: 1 μM,replicates: in singlicate; n = 1
# T2 construct: gene STK10
# LRRK2 = conditions: concentration: 1 μM,replicates: in singlicate; n = 1
# LYN = conditions: concentration: 1 μM,replicates: in singlicate; n = 1
# LZK = test system: T3, LZK; conditions: concentration: 1 μM,replicates: in singlicate; n = 1
# T3 construct: gene MAP3K13
# MAK = conditions: concentration: 1 μM,replicates: in singlicate; n = 1
# MAP3K15 = conditions: concentration: 1 μM,replicates: in singlicate; n = 1
# MAP3K1 = conditions: concentration: 1 μM,replicates: in singlicate; n = 1
# MAP3K2 = conditions: concentration: 1 μM,replicates: in singlicate; n = 1
# MAP3K3 = conditions: concentration: 1 μM,replicates: in singlicate; n = 1
# MAP3K4 = conditions: concentration: 1 μM,replicates: in singlicate; n = 1
# MAP4K2 = conditions: concentration: 1 μM,replicates: in singlicate; n = 1
# MAP4K3 = conditions: concentration: 1 μM,replicates: in singlicate; n = 1
# MAP4K4 = conditions: concentration: 1 μM,replicates: in singlicate; n = 1
# MAP4K5 = conditions: concentration: 1 μM,replicates: in singlicate; n = 1
# [1] = concentration: 1 μM,replicates: in singlicate
# 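Also: KINOMEscan kinase panel screen.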
structure (smiles),measurement,setting,value
COc1cccc(OC)c1C(=O)Nc1cccc(-c2nn3ccccc3c2-c2ccnc(Nc3cccc(F)c3)n2)c1 [GSK361065],%Inh,LTK; 1 µM,13%
C[C@@H]1CNc2c(sc3ccc4nc(-c5ccncc5)ccc4c23)C(=O)N1,%Inh,MAPKAPK2; 1 µM,97.1%
Cc1ccn2nc(-c3ccc(F)cc3)c(-c3ccncc3)c2c1.Cl [GW457859],%Inh,LCK,12%
same,%Inh,LIMK1,0%
same,%Inh,LIMK2,0%
same,%Inh,LKB1,10%
same,%Inh,LOK,0%
same,%Inh,LRRK2,0%
same,%Inh,LTK; [1],0%
same,%Inh,LYN,0%
same,%Inh,LZK,44%
same,%Inh,MAK,17%
same,%Inh,MAP3K15,0%
same,%Inh,MAP3K1,0%
same,%Inh,MAP3K2,0%
same,%Inh,MAP3K3,0%
same,%Inh,MAP3K4,0%
same,%Inh,MAP4K2,2%
same,%Inh,MAP4K3,0%
same,%Inh,MAP4K4,14%
same,%Inh,MAP4K5,0%
same,%Inh,MAPKAPK2; [1],15%
Cc1ccc(C(=O)Nc2ccc(Oc3ccc4nc(NC(=O)C5CC5)cn4c3)c(F)c2)c(=O)n1-c1ccccc1,%Inh,LCK,99.2%
same,%Inh,LIMK1,42%
same,%Inh,LIMK2,21%
same,%Inh,LKB1,34%
same,%Inh,LOK,99.9%
same,%Inh,LRRK2,0%
same,%Inh,LTK; [1],38%
same,%Inh,LYN,57%
same,%Inh,LZK,0%
same,%Inh,MAK,0%
same,%Inh,MAP3K15,0%
same,%Inh,MAP3K1,0%
same,%Inh,MAP3K2,0%
same,%Inh,MAP3K3,5%
same,%Inh,MAP3K4,12%
same,%Inh,MAP4K2,0%
same,%Inh,MAP4K3,16%
same,%Inh,MAP4K4,0%
same,%Inh,MAP4K5,0%
same,%Inh,MAPKAPK2; [1],0%
O=c1[nH]cc(-c2ccc(O)cc2)c2sc(-c3ccncc3)cc12 [GSK1033723],%Inh,LCK,7%
same,%Inh,LIMK1,0%
same,%Inh,LIMK2,23%
same,%Inh,LKB1,13%
same,%Inh,LOK,0%
same,%Inh,LRRK2,0%
same,%Inh,LTK; [1],0%
same,%Inh,LYN,0%
same,%Inh,LZK,4%
same,%Inh,MAK,31%
same,%Inh,MAP3K15,0%
same,%Inh,MAP3K1,13%
same,%Inh,MAP3K2,7%
same,%Inh,MAP3K3,0%
same,%Inh,MAP3K4,0%
same,%Inh,MAP4K2,0%
same,%Inh,MAP4K3,0%
same,%Inh,MAP4K4,0%
same,%Inh,MAP4K5,0%
same,%Inh,MAPKAPK2; [1],0%
O=C(Nc1ccc(Oc2ccc3nc(NC(=O)C4CC4)cn3n2)c(F)c1)c1cccn(-c2ccccc2)c1=O,%Inh,LCK,0%
same,%Inh,LIMK1,33%
same,%Inh,LIMK2,29%
same,%Inh,LKB1,0%
same,%Inh,LOK,99.5%
same,%Inh,LRRK2,0%
same,%Inh,LTK; [1],29%
same,%Inh,LYN,36%
same,%Inh,LZK,0%
same,%Inh,MAK,10%
same,%Inh,MAP3K15,0%
same,%Inh,MAP3K1,0%
same,%Inh,MAP3K2,0%
same,%Inh,MAP3K3,15%
same,%Inh,MAP3K4,24%
same,%Inh,MAP4K2,0%
same,%Inh,MAP4K3,4%
same,%Inh,MAP4K4,1%
same,%Inh,MAP4K5,0%
same,%Inh,MAPKAPK2; [1],13%
COC(=O)c1cccc(NC(=O)NC2CCN(c3ccnc(Nc4cc(OC)c(OC)c(OC)c4)n3)C2)c1 (centres unmarked) [GSK1379767],%Inh,LCK,7%
same,%Inh,LIMK1,0%
same,%Inh,LIMK2,35%
same,%Inh,LKB1,0%
same,%Inh,LOK,45%
same,%Inh,LRRK2,0%
same,%Inh,LTK; [1],83%
same,%Inh,LYN,0%
same,%Inh,LZK,54%
same,%Inh,MAK,36%
same,%Inh,MAP3K15,0%
same,%Inh,MAP3K1,0%
same,%Inh,MAP3K2,0%
same,%Inh,MAP3K3,0%
same,%Inh,MAP3K4,7%
same,%Inh,MAP4K2,0%
same,%Inh,MAP4K3,3%
same,%Inh,MAP4K4,15%
same,%Inh,MAP4K5,35%
same,%Inh,MAPKAPK2; [1],0%
CCn1c(-c2nonc2N)nc2cncc(Br)c21 [SB-738004],%Inh,LCK,0%
same,%Inh,LIMK1,0%
same,%Inh,LIMK2,5%
same,%Inh,LKB1,19%
same,%Inh,LOK,9%
same,%Inh,LRRK2,45%
same,%Inh,LTK; [1],0%
same,%Inh,LYN,13%
same,%Inh,LZK,41%
same,%Inh,MAK,28%
same,%Inh,MAP3K15,18%
same,%Inh,MAP3K1,10%
same,%Inh,MAP3K2,0%
same,%Inh,MAP3K3,0%
same,%Inh,MAP3K4,3%
same,%Inh,MAP4K2,40%
same,%Inh,MAP4K3,0%
same,%Inh,MAP4K4,3%
same,%Inh,MAP4K5,0%
same,%Inh,MAPKAPK2; [1],10%
CCCC(=O)Nc1n[nH]c2ncccc12 [SB-601436],%Inh,LCK,14%
same,%Inh,LIMK1,0%
same,%Inh,LIMK2,0%
same,%Inh,LKB1,0%
same,%Inh,LOK,3%
same,%Inh,LRRK2,0%
same,%Inh,LTK; [1],4%
same,%Inh,LYN,0%
same,%Inh,LZK,0%
same,%Inh,MAK,7%
same,%Inh,MAP3K15,29%
same,%Inh,MAP3K1,0%
same,%Inh,MAP3K2,5%
same,%Inh,MAP3K3,34%
same,%Inh,MAP3K4,11%
same,%Inh,MAP4K2,5%
same,%Inh,MAP4K3,0%
same,%Inh,MAP4K4,0%
same,%Inh,MAP4K5,0%
same,%Inh,MAPKAPK2; [1],16%
Cc1cccc2c(-c3ccncc3)c(-c3ccc(F)cc3)nn12.Cl [GW461487],%Inh,LCK,19%
same,%Inh,LIMK1,0%
same,%Inh,LIMK2,4%
same,%Inh,LKB1,4%
same,%Inh,LOK,0%
same,%Inh,LRRK2,26%
same,%Inh,LTK; [1],100%
same,%Inh,LYN,0%
same,%Inh,LZK,5%
same,%Inh,MAK,26%
same,%Inh,MAP3K15,100%
same,%Inh,MAP3K1,13%
same,%Inh,MAP3K2,19%
same,%Inh,MAP3K3,0%
same,%Inh,MAP3K4,20%
same,%Inh,MAP4K2,0%
same,%Inh,MAP4K3,0%
same,%Inh,MAP4K4,9%
same,%Inh,MAP4K5,0%
same,%Inh,MAPKAPK2; [1],0%
Cl.Cl.NC[C@H](CC1CCCCC1)NC(=O)c1ccc(-c2ccnc3[nH]ccc23)s1 [GSK1581428],%Inh,LCK,37%
same,%Inh,LIMK1,0%
same,%Inh,LIMK2,0%
same,%Inh,LKB1,50%
same,%Inh,LOK,31%
same,%Inh,LRRK2,49%
same,%Inh,LTK; [1],0%
same,%Inh,LYN,0%
same,%Inh,LZK,0%
same,%Inh,MAK,0%
same,%Inh,MAP3K15,25%
same,%Inh,MAP3K1,12%
same,%Inh,MAP3K2,40%
same,%Inh,MAP3K3,33%
same,%Inh,MAP3K4,10%
same,%Inh,MAP4K2,95.7%
same,%Inh,MAP4K3,47%
same,%Inh,MAP4K4,20%
same,%Inh,MAP4K5,12%
same,%Inh,MAPKAPK2; [1],0%
